Experimental findings from the supplement of paper PMC6555819 are described below.

This assay concerns THRa homodimer (NR concentration 90 nM). The experiment in a line: PBM binding z-score (relative to random genomic background probes); higher = stronger binding; sequences stand for … in GC…GCGATTGACAGCGTAGAATGAAGG
In outline: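 Ligand-free nuclear receptor dimers were applied to custom Agilent 4×180K protein-binding microarrays whose double-stranded probes carried direct-repeat seeds, single-nucleotide variants, half-site ablations and random human genomic background sequences in 34-nt variable regions. Incubation lasted 1 h. Binding z-scores were computed against the random background probes from regression-normalized fluorescence.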
Sequence TCTAGCAGGCCAGAGGGCCACTCAAGAGGTACGG came in with a PBM binding z-score of -1.1.
In turn, CAAACTAGGTCAAAGGTCCAAGTCGAGCCAACCA came in with a PBM binding z-score of 0.728.
With CCTTACGGGTCACTCCCGGTTATAGCATCGGAGT the figure was 0.272; with CGAACTAGGTCAAGGACAGTGACTCTCCGCACGC, 2.26.
The figure for GCCAGCAGGCCATTTGGGTCACTCAATGACGGGC is 0.516; for TCTTATAGGTAAAGGTGAAAGTCGAACGATATGA it is 0.153; for TCTGCTAGGTCAGTTGTTCAGCTAACGAGCTGCC it is 0.158.
Turning to CATACAGTGTCAGCTAGGCCAGAGTAGGGACGGC, the PBM binding z-score is 0.00703.
With CGCACGAGGGCATGAGTTGATAGCAAATGCCGAT the figure was 0.0381.
TAGCCTAGGTCATTGGGCGAGTATAGTACGCATC: the PBM binding z-score turned out to be 0.571.
The figure for AGCACGAGGGCACGCTGAGTTGATAGCAGAGTAG is 0.103; for GCAGACAGGTGAAACTCAGGTAACTCAGGGTGGC it is 0.521; for ACTAGTTGGTCAGCGGAGGTCACACACAATTCGG it is 2.89.
TCTATTAGTTGAAGGGCTACCGACGAGTCCGTTT showed a PBM binding z-score of -0.0569.
The sequence CGTCCAAGGTGAAGGTCAGTGAAAGAGACTCGAA returned a PBM binding z-score of 0.956.
With CCGACTGGGGCAAAGGTTACCTTACTCAGTACGA the figure was 0.802; with TCATATAGGTAAAGGTGAAAGTGGAACGATATGA, -0.306.
The figure for CCGACTGGGACAAGGTTACCATAACGCACAGCCA is 1.08; for TCTCGGAGGACCCGAAAGGTCAGAGCTCGACATC it is 0.369; for CGTCAAGGTTCAAGGTAACGTAACAGAAAGCAGC it is 1.01.
The figure for CCTACTGGGCCAAAGGTAATTGATTCCAATGCTC is -0.123; for TCTTGTAGATCGAGCAGGTTAAGAAAGCCTGAGT it is -0.506.
CAAACTAGGTCACCGGAAGGTCAAGGTCCGCATG displayed a PBM binding z-score of 3.53.
TGAACGAGGTTATAAGATCAGGGAACGTTGCAAA: the PBM binding z-score was -0.282.
The sequence ACTAGTTGGTCAGCTGAGGTCTCACACAATTCGG gave a PBM binding z-score of 0.829.
As for CAAACTAGGTAACGAAAGGTCAAAGTCGAATGAC, the PBM binding z-score was determined as 1.16.
The figure for CCTATTAGTTGACCATAAGGGCAACCGAAGCTCG is 1.34; for TCGAGTAGGTAAGTCGGGGCATTCAGCCAACATA it is -0.297.
With CGAACGAGGGCATGAATTGATAGCAAATGCCGAT the figure was -0.496.
With TCACCAAGGTGAGCTGAGGTCGTTGATCCAACTC the figure was 1.49; with ACAGACAGGTGAGTGAAGGTAACTCAGCTGGACG, -0.394; with ACTAGCAGGCCGAGGGTCACTCAAGATTAGTCCG, -0.126.
Sequence CCTATTAGTTGACCATAAGGACAACCGAAGCTCG displayed a PBM binding z-score of 3.91.
On to AGTCAAAGTTCACTAGGTACCGTAAGATTCAGCT, for which the PBM binding z-score was -0.132.
On to GCTTACGGGTCAAAGGTTATAGAATGAATAGAAT, for which the PBM binding z-score was determined as 0.468.
The sequence ATCTCTAGGTAACAAGTTCTGTGAAAGAGAGGAC registered a PBM binding z-score of 0.878.
With ATCTTTAGGTAAAAGTTCAGTGAATCCCGAGGAT the figure was 0.573.
Consider CAAACTAGGTCAAGAGGTCAAAATCCGCTTCCCG, for which the PBM binding z-score turned out to be 2.33.
As to ACTAGCAGGCCAAGTTTGGGTCAGTCAAACAAAG, the PBM binding z-score is 0.427.
TCTCGGAGGACACGAAAGGTCAGATCTCGACATC gave a PBM binding z-score of 1.45.
